This is one part of a sample in which hits are shown more often than they occur.
hDAT+cocaine: modulates human dopamine transporter uptake under cocaine; Q01959; LLC-PK1 hDAT cells, [14C]-dopamine uptake with cocaine IC80; actives deviate in either direction; B-score at 10 µM; actives 1.3% (n = 110,000);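 active = Z score or B-score, a plate-position-corrected score, falls beyond the plate's 99.7% confidence bounds, in either direction; inactive = both scores lie inside the 99.7% bounds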
D1 mod: allosterically modulates the human D1 dopamine receptor; B-score at 10 µM; AID 641; HEK293 D1, CRE-luciferase, dopamine EC30 potentiation; actives deviate in either direction; actives 5.9% (n = 58,000); P21728;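 active = luminescence count or its row- and column-corrected plate score outside the 99.7% band of the plate's sample wells, on either side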
BAP1 block: blocks human BAP1 ubiquitin-AMC hydrolysis; AID 436; actives 0.48% (n = 72,000); calls only at 20 µM; recombinant BAP1, Ub-AMC hydrolysis fluorescence kinetic; active compounds read low;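 active = activity remaining at or below 50% of control, provided the compound also passes the data quality filters; inactive = the rest, including low values that fail the filters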
Target sequence (Q92560 whole entry, looked up): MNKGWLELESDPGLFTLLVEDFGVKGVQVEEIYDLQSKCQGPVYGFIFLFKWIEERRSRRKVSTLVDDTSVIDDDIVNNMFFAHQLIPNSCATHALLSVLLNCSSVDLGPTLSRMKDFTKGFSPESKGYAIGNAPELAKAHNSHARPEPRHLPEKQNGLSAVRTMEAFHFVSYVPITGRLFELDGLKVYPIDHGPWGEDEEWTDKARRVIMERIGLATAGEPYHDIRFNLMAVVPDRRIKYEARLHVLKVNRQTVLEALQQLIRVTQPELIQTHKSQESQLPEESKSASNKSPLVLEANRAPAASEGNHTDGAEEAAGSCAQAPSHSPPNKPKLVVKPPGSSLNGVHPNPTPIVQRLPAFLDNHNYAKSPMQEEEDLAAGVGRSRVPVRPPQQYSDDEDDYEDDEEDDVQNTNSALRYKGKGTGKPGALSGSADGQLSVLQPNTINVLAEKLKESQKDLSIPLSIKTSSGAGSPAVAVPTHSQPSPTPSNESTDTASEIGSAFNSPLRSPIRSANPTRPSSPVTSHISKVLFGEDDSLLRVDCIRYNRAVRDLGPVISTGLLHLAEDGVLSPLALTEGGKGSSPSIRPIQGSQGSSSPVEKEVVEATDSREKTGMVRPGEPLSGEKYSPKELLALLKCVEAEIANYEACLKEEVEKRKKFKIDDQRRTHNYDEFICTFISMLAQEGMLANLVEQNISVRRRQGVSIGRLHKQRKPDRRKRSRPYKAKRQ
Large screens that a line does not name were inactive; ! = a repeat was not active.

Cc1ccc(CNc2nc(N)c([N+](=O)[O-])c(Nc3ccc(F)cc3)n2)cc1	hDAT+cocaine -11 (no result: D1 mod, BAP1 block)
O=C(NCc1ccccc1)c1ccc2nc(-c3ccco3)c(-c3ccco3)nc2c1	none (no result: D1 mod, BAP1 block)
CC(=O)c1ccc(OCC(C)C)c(CN2CCCCC2)c1	none
O=C(CCn1ccnc1)c1ccc(Br)cc1	none (no result: hDAT+cocaine, D1 mod)
COc1cccc(Nc2ncnc3nc[nH]c23)c1	none (no result: D1 mod, BAP1 block)
CCCCC(=O)Nc1cc2nn(-c3ccc(OC)cc3)nc2cc1C	none (not shown: BAP1 block)
CCOC(=O)c1c(NC(=O)c2c(Br)cnn2C)c(C#N)nn1-c1ccccc1	none (no result: D1 mod, BAP1 block)
CCOC(=O)c1c(-c2ccccc2)csc1NC(=O)CSc1nc2ccccc2o1	none (no result: hDAT+cocaine, D1 mod)
CCn1c2ccccc2c2cc(NC(=O)CSc3nnc(-c4ccc(OC)c(OC)c4)n3N)ccc21	none (no result: D1 mod, BAP1 block)
CCOC(=O)c1c(C)[nH]c(C(=O)CN2C(=O)NC(C)(c3ccc4ccccc4c3)C2=O)c1C (stereo not drawn)	none (no result: D1 mod, BAP1 block)
FC(F)(F)c1cc(-c2ccccc2)nc(NCC2CCCO2)n1 (stereo not drawn)	none (no result: D1 mod, BAP1 block)
Brc1cnc(N2CCOCC2)nc1N1CCCCC1	none
CCOC(=O)C1CCCN(C(=O)c2cc(Nc3ccc(OC)cc3OC)nc3ccccc23)C1 (stereo not drawn)	none (no result: D1 mod, BAP1 block)
O=C(Cc1ccccc1)Nc1ccc(NC(=O)c2ccco2)nc1	none
Cc1[nH]c(=O)[nH]c(=O)c1[N+](=O)[O-]	none (no result: hDAT+cocaine, D1 mod)
COc1ccccc1C(=O)Nc1cc(-c2nc3ncccc3o2)ccc1C	none (no result: hDAT+cocaine, D1 mod)
COc1ccc(-c2cn3cc(C)ccc3n2)cc1OC	D1 mod -6.5 (not shown: BAP1 block)
Cc1ccc(C(O)c2nc3ccccc3n2C(C)C)cc1 (stereo not drawn)	none (no result: hDAT+cocaine, D1 mod)
C=C(C)Cn1c(SCC(=C)Br)nc2sc3c(c2c1=O)CC(C)(C)OC3	none (no result: hDAT+cocaine, D1 mod)
N#CCNC(=O)c1ccccc1Br	none (no result: hDAT+cocaine, D1 mod)
O=C(c1ccco1)N1CCN(c2nc3ccccc3n3nnnc23)CC1	none
c1ccc(OCCSc2nnc3sc4ccccc4n23)cc1	D1 mod -6
O=C(NCC(c1cccnc1)N1CCN(c2ccc(F)cc2)CC1)c1ccc(F)cc1 (stereo not drawn)	hDAT+cocaine 3.2
CCOc1ccc(C2Nc3ccccc3NC3=C2C(=O)CC(c2ccccc2)C3)cc1 (stereo not drawn)	none (no result: hDAT+cocaine, D1 mod)
COc1cccc(NC(=O)C(=O)N/N=C/c2cc(C)n(-c3ccc(Cl)c(Cl)c3)c2C)c1	hDAT+cocaine -4.76 (no result: D1 mod, BAP1 block)
CCOC(=O)c1sc(NC(=O)C(CC)Sc2nnc3c4ccccc4n(CC)c3n2)nc1C (stereo not drawn)	D1 mod 4.2 (no result: hDAT+cocaine)
CCCN1C(=O)c2cc(C(=O)NC3CCCCCC3)ccc2C1O (stereo not drawn)	D1 mod -3.2 (no result: BAP1 block)
Cc1cc(C)cc(N2C(=O)CSC2c2ccc(Br)cc2)c1 (stereo not drawn)	none (no result: hDAT+cocaine, D1 mod)
CCCCNc1nc(-c2ccccc2)nc(-n2ccnc2)n1	none (no result: D1 mod, BAP1 block)
CC(=O)Nc1ccc(N2C(=O)CSC2c2ccc(Br)cc2)cc1 (stereo not drawn)	none (no result: hDAT+cocaine, D1 mod)
Cc1ccc(CNn2cnnc2SCC(=O)NC(C)(C)C)cc1	hDAT+cocaine 2.16
CCOC(=O)c1c(NC(=O)CSc2nnc(-c3ccccc3)n2CC)sc(C(C)=O)c1C	hDAT+cocaine 2.51
COc1ccc(N2C(C(C)=O)=NN(c3ccccc3)C2c2cccs2)cc1 (stereo not drawn)	hDAT+cocaine 1.4 (no result: D1 mod, BAP1 block)
CCOC(=O)c1ccc(NC(=O)Nc2ccc3c(c2)OCCO3)cc1	D1 mod -2.4
Cc1cc(C)c2nc(N3CCCC(C(=O)N4CCC(C(N)=O)CC4)C3)sc2c1 (stereo not drawn)	D1 mod -4.15
CCC(=O)Nc1ccc(NC(=O)c2ccccn2)cn1	none
CCOC(=O)N1CCC(N2Cc3cccc(C(=O)Nc4ccc(CC)cc4)c3C2=O)CC1	hDAT+cocaine 4.03 (no result: D1 mod, BAP1 block)
O=C(Nc1ccccc1-c1nc2ccccc2s1)c1ccc([N+](=O)[O-])cc1	none (no result: hDAT+cocaine, D1 mod)
Cc1ccc(CSC2=NCCN2C(=O)c2ccco2)cc1	none
COc1ccccc1NC(=O)CN1CCN(CC(=O)Nc2ccc3c(c2)OCO3)CC1	hDAT+cocaine -4.3
Cc1ccccc1OCC(=O)Nc1ccc2c(c1)oc1ccccc12	none (no result: hDAT+cocaine, D1 mod)
CCOC(=O)c1cc(NC(=O)CSc2nnc(CN3CCOCC3)n2C)ccc1Cl	hDAT+cocaine -8.89 (no result: D1 mod, BAP1 block)
c1ccc(CNc2ncnc3nc[nH]c23)cc1	none (no result: D1 mod, BAP1 block)
c1ccc(-c2n[nH]c3ccccc23)cc1	none
COc1ccc(CCNC(=O)C(C)N2C(=O)c3ccccc3C2=O)cc1OC (stereo not drawn)	none (no result: hDAT+cocaine, D1 mod)
Cc1cc(/C=N\NC(=O)CC(=O)NC2CCCCC2)c(C)n1-c1ccc(Cl)c(Cl)c1	hDAT+cocaine -3.71 (no result: D1 mod, BAP1 block)
CCN(CC)CCCN1C(=O)C(=O)/C(=C(/O)c2ccc3c(c2)OCCO3)C1c1ccc(C)o1 (stereo not drawn)	D1 mod 2.3, BAP1 block active (no result: hDAT+cocaine)
CCCN1CCN(C(=O)c2cn(CC(C)C)c(=O)c3cc(OC)c(OC)cc23)CC1	none (no result: hDAT+cocaine)
O=c1c2c(sc3ccccc13)NCN(Cc1ccccc1)C2	none (no result: hDAT+cocaine, D1 mod)
COC(=O)c1ccc(COc2ccc3c4c(c(=O)oc3c2)CCCC4)cc1	none (no result: hDAT+cocaine, D1 mod)
CCOC(=O)C(NC(=O)c1ccccc1)(OCC1(CC)COC1)C(F)(F)F (stereo not drawn)	none (no result: D1 mod, BAP1 block)
COc1ccc(OC)c(NC(=O)COc2ccc(Cl)cc2)c1	none (no result: hDAT+cocaine, D1 mod)
Nc1c(NC2CCCCC2)c2ccccc2oc1=O	none (no result: D1 mod)
O=C(c1ccc2ncsc2c1)N1CCN(c2ccc(O)cc2)CC1	none (no result: D1 mod, BAP1 block)
CCOC(=O)C1=C(C)NC2=C(C(=O)CC(c3ccccc3)C2)C1c1cccnc1 (stereo not drawn)	none (no result: hDAT+cocaine, D1 mod)
Clc1ccc2nc(Cl)cc(-c3ccccc3)c2c1	none (no result: hDAT+cocaine, D1 mod)
CN(c1ccccc1)S(=O)(=O)c1cc(C(=O)N2CCN(c3ccccn3)CC2)ccc1Cl	D1 mod -3.3
COc1cccc(C(=O)CN2C(=O)C(C)(C)Oc3ccc(C(=O)N4CCCCCC4)cc32)c1	none
O=C1CC(c2cccc(Br)c2)Nc2ccc3ccccc3c21 (stereo not drawn)	none (no result: hDAT+cocaine, D1 mod)
COc1ccccc1-c1nnc2sc(-c3ccc(N(C)C)cc3)nn12	D1 mod 7.5 (no result: hDAT+cocaine)
O=S(=O)(c1ccccc1)c1nc(-c2ccco2)oc1NCc1cccnc1	D1 mod 4.89
O=C1NC(=S)N/C1=C/c1cc([N+](=O)[O-])ccc1O	hDAT+cocaine -2.1 (no result: D1 mod, BAP1 block)
CCCSc1nc2c(c(=O)[nH]c(=O)n2C)n1Cc1ccc(C)cc1	none
CCC(=O)Nc1cc2nn(-c3ccc(OC)cc3)nc2cc1C	D1 mod -5 (not shown: BAP1 block)
CCOC(=O)C1CCCN(CC(=O)Nc2c(C(=O)OC)[nH]c3ccc(Cl)cc23)C1 (stereo not drawn)	hDAT+cocaine 2.92
